# Assay results published in PubChem BioAssay (Tox21).
# Values joined by “and” are separate entries in the source; they are usually repeats but may differ in a detail not shown here. Equal values may be shown once. Inconclusive results are not listed. A structure can be active in one record and inactive in another. Active and inactive are the calls of the source. Calls come from the whole dose curve; as a rule, active = well fitted activation curve with a large enough effect in the repeat runs; inconclusive = weak or mixed curves; inactive = flat fitted curve, though single readings scatter.
# Test: A CellTox Green Cytotoxicity Assay to monitor cytotoxicity in HepG2 cells - 24 hour (AID 1224878); note: nearly all actives have a fitted effect of over 45% in size
# Conditions: CellTox Green fluorescence; series mostly up to 76.8 µM; cytotoxicity: at the top concentration
# Description: National Center for Advancing Translational Sciences [NCATS]
# NIH Chemical Genomics Center [NCGC]
# U.S. Environmental Protection Agency [EPA]
# National Institutes of Environmental Health Sciences [NIEHS]
# National Toxicology Program [NTP]
# Cell-based models are critical for drug discovery. Determining the natural cytotoxic effects resulting from test compounds is an essential research activity. A CellTox Green Cytotoxicity Assay to monitor cytotoxicity in real time of continues cell culture during 40 hours of the compound treatment was used to screen Tox21 10K library compounds in HepG2 cells. CellTox Green Cytotoxicity Assay is a nonlytic, homogeneous, biofluorescent method to measure cytotoxicity in cell culture after experimental manipulation. The assay system uses a proprietary asymmetric cyanine dye that is excluded from viable cells but preferentially stains the dead cell's DNA. […] Viable cells produce no appreciable increases in fluorescence. Therefore, the fluorescence signal produced by the binding interaction with dead cell DNA is proportional to cytotoxicity.
# The mixture of HepG2 cell suspension and reagents were dispensed at 600cells/6 ul/well in 1536-well tissue culture treated black solid bottom plates using a Multidrop dispenser. After the assay plates were incubated at a 37 C/5% CO2 incubator for 5 hours, 23 nL of compounds dissolved in DMSO, positive and negative controls was transferred to the assay plate by a pintool work station. The plates were incubated at 37 C for 40 hours. The fluorescence intensity were measured at 0h, 8h, 16h, 24h, 32h and 40h time points using ViewLux plate reader during compound treatment.
# % is set by controls: 0 for no effect and ±100 for the full control effect; potency is the fitted concentration of half-maximal effect.
Structure (SMILES),Potency,cytotoxicity
O=c1n(CCO)c(=O)n(CCO)c(=O)n1CCO,inactive and 38.9 µM (active),
CS(=O)(=O)O,,-6.31% (inactive)
C=C[Si](OC(=C)C)(OC(=C)C)OC(=C)C,,23.9% (inactive)
Cc1cnc(NS(=O)(=O)c2ccc(N)cc2)nc1,,1.06% [at 35.3 µM] (inactive)
CCOC(=O)c1ccc(C)cc1,,3.37% (inactive)
c1ccc([C@H]2CN3CCSC3=N2)cc1,,-10.3% [at 35.3 µM] (inactive)
CCc1cccc2c(CCO)c[nH]c12,,1.56% [at 35.3 µM] (inactive)
COC(=O)[C@@H](N)Cc1ccc(O)c(O)c1,,-21.8% [at 35.3 µM] (inactive)
CCCCCCCCCCCCN(CCCCCCCCCCCC)CCCCCCCCCCCC,,1.23% (inactive)
CCCc1cc(C(N)=S)ccn1,,-11.5% [at 35.3 µM] (inactive)
N#Cc1ccc(C2CCCc3cncn32)cc1 (stereo not given),,-0.881% [at 35.3 µM] (inactive)
CC(=O)OCC(=O)[C@@]1(O)CCC2C3CCC4=CC(=O)CC[C@]4(C)C3[C@@H](O)C[C@@]21C (stereo not given in full),,-1.7% [at 35.3 µM] (inactive)
CN1CCC(=C2c3ccccc3CC(=O)c3sccc32)CC1,,5.77% [at 35.3 µM] (inactive)
CCCCCCCCCCCCCCCCC,,-13.9% (inactive)
CN(C)CCCSc1ccccc1NC(=O)/C=C/c1ccccc1,19 µM (active),
O=[N+]([O-])c1ccc(F)cc1F,,-4.8% (inactive)
ClC(Cl)(Br)Br,,-6.87% (inactive)
Nc1ccc(S(=O)(=O)Nc2ccnn2-c2ccccc2)cc1,,-1.77% [at 15.8 µM] (inactive)
N=c1nc(N2CCCCC2)cc(N)n1O,,-5.4% [at 35.3 µM] (inactive)
CC(C)c1cc2c(cc1S(=O)(=O)O)[C@@]1(C)CCC[C@@](C)(C(=O)O)[C@@H]1CC2,,-9.68% [at 35.3 µM] (inactive)

Structure (SMILES),Potency,cytotoxicity
c1ccc(CC2=NCCN2)cc1,,0.172% [at 35.3 µM] (inactive)
CC(=O)Nc1ccc(S(N)(=O)=O)cc1,,-4.14% (inactive)
O=C1CCCN1C1CCCCC1,,4.27% (inactive)
CC[N+](C)(C)c1cccc(O)c1,,-16% [at 35.3 µM] (inactive)
Nc1ccccc1S(=O)(=O)O,,-10.6% (inactive)
CC(NC(CCc1ccccc1)C(=O)O)C(=O)N1C(=O)N(C)CC1C(=O)O (stereo not given),,0.642% [at 35.3 µM] (inactive)
CC(C)OC(=O)c1ccccc1,,-8.1% (inactive)
C[C@H](NC(CCc1ccccc1)C(=O)O)C(=O)N1CCC[C@H]1C(=O)O (stereo not given in full),,-2.01% [at 35.3 µM] (inactive)
CC1(C)CO[C@@H](CC(=O)O)CN1,,-12.5% [at 35.3 µM] (inactive)
Cc1cccn2c(=O)c(-c3nnn[nH]3)cnc12,,3.1% [at 15.8 µM] (inactive)
CCN(CC)CCOCCOC(=O)C1(c2ccccc2)CCCC1,,3.97% [at 35.3 µM] (inactive)
C=COCC1CCC(CO)CC1 (stereo not given),,-0.348% (inactive)
CC(C)(C)NCCNC(C)(C)C,,1.63% (inactive)
COC(C)(C)CCCC(C)CC=O (stereo not given),,-2.49% (inactive)
CN(C(=O)c1c(O)c2ccccc2n(C)c1=O)c1ccccc1,,-1.97% [at 35.3 µM] (inactive)
NS(=O)(=O)c1cc2c(cc1Cl)NC(C1CC3C=CC1C3)NS2(=O)=O (stereo not given),,6.75% [at 35.3 µM] (inactive)
OC[C@]1(O)OC[C@@H](O)[C@H](O)[C@@H]1O,inactive,
CC/C=C\CC/C=C/C(OCC)OCC,,-5.69% (inactive)
CC(C)CCCC(C)N (stereo not given),,-17.2% [at 35.3 µM] (inactive)
O=C(O)CCCl,,-4.31% (inactive)
